# According to ChEMBL document CHEMBL3988442, “University of Dundee, Small-Polar-MMV Screening Library” (2021):
# Biological target: T1, Aspartate--tRNA(Asp/Asn) ligase (Mycobacterium tuberculosis (strain ATCC 25618 / H37Rv)) (UniProt P9WFW3)
# T1 sequence (whole entry): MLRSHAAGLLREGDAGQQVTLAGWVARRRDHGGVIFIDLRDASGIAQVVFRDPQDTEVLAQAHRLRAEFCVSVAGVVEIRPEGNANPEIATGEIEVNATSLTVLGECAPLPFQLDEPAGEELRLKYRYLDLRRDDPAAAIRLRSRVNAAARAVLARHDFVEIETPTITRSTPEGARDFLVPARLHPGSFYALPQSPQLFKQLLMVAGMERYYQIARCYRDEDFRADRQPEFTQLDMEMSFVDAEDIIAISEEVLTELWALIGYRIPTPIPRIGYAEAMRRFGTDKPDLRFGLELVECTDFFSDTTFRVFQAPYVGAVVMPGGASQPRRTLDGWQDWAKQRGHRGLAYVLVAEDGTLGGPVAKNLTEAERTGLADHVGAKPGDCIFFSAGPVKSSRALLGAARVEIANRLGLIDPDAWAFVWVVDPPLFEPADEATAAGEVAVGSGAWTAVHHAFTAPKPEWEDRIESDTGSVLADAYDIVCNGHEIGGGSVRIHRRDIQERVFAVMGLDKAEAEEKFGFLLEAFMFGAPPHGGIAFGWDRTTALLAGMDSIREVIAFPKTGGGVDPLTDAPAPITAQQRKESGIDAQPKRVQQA
# Test: Assay for Asp RNA synthetase-1 from Mycobacterium tuberculosis
# Type: functional
# Set-up: scale not given: in the data most compounds retested in dose-response had high values
# Conditions: 30 µM
row,SMILES,Percent Effect
1,O=C(CCC1CCCO1)NCc1ccnc(-n2cccn2)c1 (stereo not given),7.84%
2,Cc1ccc(CC(=O)NC(C)C(=O)N2CCS(=O)(=O)CC2)cc1 (stereo not given),0.123%
3,CCOc1ccc(-c2ccnc(CC)n2)cc1C(=O)O,-3.09%
4,Cn1c(C(F)(F)F)nn(CCNC(=O)c2cnc3ccccc3n2)c1=O,-7.1%
5,Cc1ccc(N2CCC3(CCCN(C(=O)c4cccnc4)C3)C2)nn1 (stereo not given),8.13%
6,CSCC(=O)N1CCCC(n2ccnc2C(C)C)C1 (stereo not given),-2.84%
7,Cn1nccc1C(=O)N1CCOC(Cc2cccnc2)C1 (stereo not given),-0.485%
8,O=C(c1cccc(Cl)c1)N1CC[C@H]2[C@H]1CCN2CC1CCOCC1,-4.93%
9,CN(C(=O)c1ccccn1)c1nc2c(s1)CCc1c-2cnn1C,50%
10,Cn1cc(-c2csc(N3CCOCC3)n2)cn1,2.54%
11,Cc1cc(C)n(CC2CCCN2C(=O)c2c[nH]c3ncccc23)n1 (stereo not given),-1.92%
12,Cc1nc(CCNC(=O)NC2CCN(c3ncccn3)CC2)cs1,-2.14%
13,O[C@H]1[C@H](n2cc(-c3ccccc3)nn2)c2ccccc2C12CCNCC2,6.77%
14,CCCNC(=O)c1cc2c(nc1O)CCC(C)C2 (stereo not given),-2.53%
15,COCCN1CC[C@H](O)[C@@H]1Cc1ccccc1,-4.18%
16,COC(=O)Cn1cccc(S(=O)(=O)N2CCC(C)CC2)c1=O,-4.76%
17,Cc1ccc(N2CCCN(C(=O)CC3CCCO3)CC2)nn1 (stereo not given),10.1%
18,CCS(=O)(=O)N(C)c1ccc(C(=O)N2CCCC(C)C2)cc1 (stereo not given),-3.31%
19,CN(C)C(C)(C)CNC(=O)C(C)(C)c1ccccc1F,-0.279%
20,CCc1nccn1C1CCCN(C(=O)Cc2n[nH]c3ccccc23)C1 (stereo not given),0.83%

row,SMILES,Percent Effect
1,N#Cc1ccc(CNCC(C(=O)N2CCOCC2)c2ccccc2)cc1 (stereo not given),24.2%
2,CCCNC(=O)COc1ccc(C)cn1,-4.7%
3,CC(C)NC(=O)C(c1ccccc1)N1CCn2c(nnc2C2CC2)C1 (stereo not given),-1.48%
4,CN1CCOC(CNCCc2ccccn2)C1 (stereo not given),-3.97%
5,NC(=O)Cc1ccc(NC(=O)C2CCOCC2)cc1,1.11%
6,CCN(C)c1ncnc2c1CCN(Cc1ccc(OC)cc1)CC2,7%
7,CC(C)c1nccn1C1CCCN(C(=O)c2ccc3c(c2)OCO3)C1 (stereo not given),-0.317%
8,O=C1CCC2(CCN(Cc3ccc(F)cc3)CC2)N1Cc1ccccc1,-0.182%
9,Cc1ncoc1C(=O)N1CCn2c(COCC3CC3)cnc2C1C (stereo not given),7.95%
10,Fc1cccc(-c2nc(CN3CCOC(Cn4cccn4)C3)co2)c1 (stereo not given),2.49%
11,Cc1cc(CN(C)Cc2cc3c(cc2OC(F)F)OCO3)on1,4.16%
12,CC(C)CC(=O)N1CC[C@@H]2[C@H](CC1)N(S(C)(=O)=O)CCS2(=O)=O,-2.04%
13,Cc1cc(C)n(CCC(=O)N2CCCC(n3cncn3)C2)n1 (stereo not given),-6.22%
14,CCS(=O)(=O)N1CCc2c(cccc2NC(=O)NCCOC)C1,5.42%
15,COc1ccccc1OCCN1CCC(N2CCNC2=O)CC1,-1.95%
16,CCc1noc(C)c1C(=O)N(C)Cc1ncc(C)c(OC)c1C,-1.73%
17,Cn1ccnc1CN1CCC2(COCCN(Cc3ccsc3)C2)C1 (stereo not given),-5.11%
18,NC(=O)c1ccc(CN2CCCC(N3CCCC3)C2)cc1 (stereo not given),-1.17%
19,Cc1ccc(CN2CCCC23CCN(S(=O)(=O)c2ccccc2)C3)o1 (stereo not given),4.14%
20,OCCn1cc(CN2CCN(CCOCC(F)(F)F)CC2)cn1,-3.85%
